FBW7 act = FBW7 E3 ligase activators, primary screen, biochemical, AlphaScreen, human. F-box/WD repeat-containing protein 7 (Homo sapiens), Q969H0. AlphaScreen FBW7–phospho-cyclin E peptide binding, activator screen. normalized activity (activation), % at 26.1 µM. actives 0.13% (n = 650,000). AID 1259310, 2017; in the data active = normalized activity above about 1.9%;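 note: purified mutant Fbw7 with reduced substrate affinity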
GPR151 ag = activators of human GPR151, primary screen, cell-based, PathHunter beta-arrestin, luminescence | G-protein coupled receptor 151 (Homo sapiens), Q8TDV0 | PathHunter beta-arrestin GPR151 cells | activation, % at 11.2 µM | actives 1% (n = 650,000); in the data active = activation above about 4.9%;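 note: 0% = median of compound wells and 100% = cells with positive control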
TEAD-YAP block = TEAD-YAP interaction inhibition, primary screen, TEAD-YAP interaction inhibitor project, luminescence, HEK-TIYL cells; AID 1259422, 2018; TEAD-Gal4/YAP UAS-luciferase luminescence; actives 1.4% (n = 640,000); inhibition, % at 9.12 µM; in the data active = inhibition above about 32%;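 note: 0% = median of test compound wells and 100% = reference inhibitor wells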
MITF inh = MITF inhibitors, primary screen, biochemical, AlphaScreen, human; actives 0.91% (n = 650,000); Microphthalmia-associated transcription factor (Homo sapiens), O75030; AID 1259374, 2018; AlphaScreen MITF homodimerization, bead proximity signal; inhibition, % at 2.6 µM; in the data active = inhibition above about 50%;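 note: 0% = vehicle wells with protein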
Target sequence (O75030 whole entry, looked up): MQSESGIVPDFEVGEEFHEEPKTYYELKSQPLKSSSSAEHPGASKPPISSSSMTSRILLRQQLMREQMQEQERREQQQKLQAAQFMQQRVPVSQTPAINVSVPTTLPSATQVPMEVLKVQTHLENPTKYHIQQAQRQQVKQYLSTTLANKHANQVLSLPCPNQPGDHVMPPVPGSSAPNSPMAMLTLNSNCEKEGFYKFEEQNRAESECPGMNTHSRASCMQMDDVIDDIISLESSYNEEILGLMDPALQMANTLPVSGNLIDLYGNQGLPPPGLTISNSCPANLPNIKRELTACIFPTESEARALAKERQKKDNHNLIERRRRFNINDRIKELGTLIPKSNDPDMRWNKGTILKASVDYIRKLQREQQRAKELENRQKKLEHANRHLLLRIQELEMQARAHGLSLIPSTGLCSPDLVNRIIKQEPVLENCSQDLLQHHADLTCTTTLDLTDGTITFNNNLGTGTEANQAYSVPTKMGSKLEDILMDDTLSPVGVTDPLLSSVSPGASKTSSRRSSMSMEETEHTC
The depositor's hits bear a star; . = no result shown; ! = a repeat was not active. The list is not random: actives were taken first. Their share in the collection is about 3.5%.

SMILES	FBW7 act	GPR151 ag	TEAD-YAP block	MITF inh
C[C@@H]1O[C@@H](O[C@H]2C[C@@H](O)[C@]3(CO)C4C(CC[C@]3(O)C2)[C@@]2(O)CC[C@H](C3=CC(=O)OC3)[C@@]2(C)C[C@H]4O)[C@H](O)[C@H](O)[C@H]1O (some centres undefined)	0	0	99*	0
COC(=O)C1C2NC(=S)NC1(C)Oc1ccc3ccccc3c12 (centres undefined)	0	1	1	8
Oc1ccccc1CN1CCN(c2cccc(Cl)c2)CC1	0	0	10	15
CCc1ccc(CN2CCN(C(=O)Cc3ccccc3)CC2)cc1	0	0	11	33
Cc1cc(C)n2nc3c(c(C)cc(C)[n+]3-c3ccccc3)c2n1	0	1	33*	16
CN1CCN(Cc2ccccc2[N+](=O)[O-])CC1	0	0	9	47
NCCc1cc(O)c(O)cc1O	0	0	-9	114*
C[C@@H]1O[C@@H](O[C@H]2CC[C@]3(C=O)C4CC[C@]5(C)[C@@H](C6=CC(=O)OC6)CC[C@]5(O)C4CC[C@]3(O)C2)[C@H](O)[C@H](O)[C@H]1O (some centres undefined)	0	-1	101*	-3
CCN1CCN(Cc2cc(OC)c(OC)cc2Br)CC1	0	0	-1	4
CC1O[C@@H](OC2C[C@@H](O)[C@]3(CO)[C@H]4[C@H](O)C[C@]5(C)C(C6=CC(=O)OC6)CC[C@]5(O)[C@@H]4CC[C@]3(O)C2)C(O)[C@@H](O)[C@H]1O (some centres undefined)	0	0	.	-1
O=[N+]([O-])/N=C/Nc1ccc(-c2ccco2)cc1[N+](=O)[O-]	0	-1	6	-10
Clc1ccc(CN2CCNCC2)cc1	0	0	-11	15
CCN1CCN(Cc2cccc(Br)c2)CC1	0	1	5	16
CC(C)CN1CCN(Cc2ccc(F)cc2F)CC1CCO (centres undefined)	0	1	4	8
Cc1c2oc3c(C)ccc(C(=O)N[C@@H]4C(=O)N[C@H](C(C)C)C(=O)N5CCC[C@H]5C(=O)N(C)CC(=O)N(C)[C@@H](C(C)C)C(=O)O[C@@H]4C)c3nc-2c(C(=O)N[C@@H]2C(=O)N[C@H](C(C)C)C(=O)N3CC(=O)C[C@H]3C(=O)N(C)CC(=O)N(C)[C@@H](C(C)C)C(=O)O[C@@H]2C)c(N)c1=O	0	-1	95*	4
COc1ccc(NC2=NCCCS2)cc1	1	-1	-5	6
N#CC1=C(N)Oc2c(c(=O)oc3ccccc23)C1c1cccs1 (centres undefined)	0	1	-7	6
CCN(CC)c1cc(N2CCNCC2)c([N+](=O)[O-])cc1F	0	0	-4	-6
CSc1ccc(CN2CCN(C)CC2)cc1	0	1	3	21
O=C1NC(=S)NC(=O)C1=Cc1ccc(-c2ccc(C(=O)O)c(O)c2)o1	0	0	-7	82*
CC(C)=CCCC1(C)C=Cc2c(O)c3c(c(CC=C(C)C)c2O1)OC12C(=CC4CC1C(C)(C)OC2(C/C=C(\C)C(N)=O)C4=O)C3=O (centres undefined)	0	5	38*	17
CC(=O)Oc1cc(C)cc2oc(=O)c3c(c12)CCCC3	1	1	6	20
CN1CCN(c2cccc3c2C(=O)c2ccccc2C3=O)CC1	0	0	37*	7
C/C=C(/C)C(=O)O[C@H]1C(C)=C2[C@H]([C@@H]1OC(=O)CCCCCCC)[C@@](C)(OC(C)=O)C[C@H](OC(=O)CCC)[C@@]1(O)[C@H]2OC(=O)[C@@]1(C)O	0	0	57*	11
CCOC(=O)C1(c2ccccc2)CCN(CCC(=O)Nc2cc(Cl)ccc2OC)CC1	0	0	-6	6
SMILES	FBW7 act	GPR151 ag	TEAD-YAP block	MITF inh
CCOc1ccc(CN2CCN(CCO)CC2)cc1	0	2	-3	42
COc1cc2c(cc1O)CC1c3c(cc(O)c(OC)c3-2)CCN1C (centres undefined)	0	2	34*!	19
c1ccc2cc(-c3ccc4c(c3)COC3(CCNCC3)O4)ccc2c1	-1	0	84*	-18
CN(C)c1ccc(-c2cc[n+](C)cc2)cc1	0	2	56*	17
O=C(c1noc2c1COc1ccccc1-2)N1CCC2(CC1)OCCO2	1	-6	75*	10
CC(=O)OC1CC[C@@]2(C)C(CCC3C2CC[C@]2(C)C(C4=CC(=O)OC4)C(OC(C)=O)CC32O)C1 (some centres undefined)	0	2	100*	-24
O=C1NC(=O)C(=Cc2ccc(OCc3cccc(C(=O)O)c3)cc2)C(=O)N1	0	-8	71*	-3
CC1=C(O)C(=O)C=C2C1=CC=C1[C@@]2(C)CC[C@@]2(C)[C@@H]3C[C@](C)(C(=O)O)CC[C@]3(C)CC[C@]12C	0	-1	43*	-13
COC(=O)C1C2C(=O)N(c3ccc(OC)cc3)C(=O)C12c1ccc(C)cc1 (centres undefined)	0	-1	-5	-2
Cc1n(CCOCCn2c(C)[n+](C)c3ccccc32)c2ccccc2[n+]1C	0	0	4	7
Cc1cccc(CN2CCN(C(=O)Cc3ccccc3)CC2)c1	0	1	6	37
C[C@@H]1O[C@@H](O[C@@H]2C=C3CCC4C(CC[C@]5(C)[C@@H](c6ccc(=O)oc6)CC[C@]45O)[C@@]3(C)CC2)[C@H](O)[C@H](O)[C@H]1O (some centres undefined)	0	10*	.	5
CN1CCN(Cc2cccc([N+](=O)[O-])c2)CC1	0	0	3	2
Cc1ccc2c(c1)C1CN(C)CCC1N2C(=O)NC1CCCCC1 (centres undefined)	0	1	-9	-12
C[C@H]1CCC/C=C/[C@@H]2C[C@H](O)C[C@H]2[C@H](O)/C=C/C(=O)O1	0	-3	68*	11
O=c1c2ccccc2nc(N2CCOCC2)n1-c1ccccc1	0	-1	-5	-9
COc1ccc(-n2c(/C=C/c3ccccc3)nc3ccccc3c2=O)cc1	0	1	7	-3
Cc1ccc(N2C(=O)NC(=O)/C(=C/c3ccc([N+](=O)[O-])o3)C2=O)cc1	0	0	0	70*
O=[N+]([O-])c1ccc(N2CCCC2)c2ccccc12	0	1	3	14
COc1ccc(N2C(=O)/C(=C/c3ccc(Br)o3)C(=O)NC2=S)cc1	0	-1	9	60*
Cc1cc(/C=C2\C(=O)NC(=O)N(Cc3ccco3)C2=O)c(C)n1-c1ccc(O)cc1	0	2	11	58*
CC1=[N+](C)c2c(ccc3ccccc23)C1(C)C	0	1	60*	26
C[C@@H]1O[C@@H](O[C@H]2C[C@@H](O)[C@]3(CO)[C@@H]4C(CC[C@]3(O)C2)[C@@]2(O)CC[C@H](C3COC(=O)C3)[C@@]2(C)C[C@H]4O)[C@H](O)[C@H](O)[C@H]1O (some centres undefined)	1	-1	94*	5
CC(=O)Oc1ccc(/C=C/c2cc(OC(C)=O)cc(OC(C)=O)c2)cc1	0	-7	96*	0
C=C(C)[C@H]1Cc2c(ccc3c2O[C@@H]2COc4cc(OC)c(OC)cc4[C@@H]2C3=O)O1	0	-1	70*	22
COc1ccc(Cc2nc3ccccc3n2C2CCN(Cc3cnn(C)c3)CC2)cc1	0	0	5	12
